Measurements: PubChem BioAssay AID1491 (National Center for Advancing Translational Sciences (NCATS), 2009)
“And” between values parts separate entries of the source, which are not always exact repeats. Equal values may be shown once. Inconclusive results are not listed. Where a call stands in place of a potency, no number is given. The source made the active and inactive calls. Calls come from the whole dose curve; as a rule, active = well fitted inhibition curve with a large enough effect in the main read-out, with a control signal flat; inconclusive = small, poorly fitted or top-dose-only effect, or a change in a side signal; inactive = flat fitted curve, though single readings scatter.

Each compound was assayed against Neuropeptide S receptor (Homo sapiens) (UniProt Q6W5P4) (assay: Confirmation Concentration-Response Assay for Antagonists of the Neuropeptide S Receptor: cAMP Signal Transduction). Conditions: CHO-NPSR cells, cAMP TR-FRET, antagonist mode; series mostly up to 22.3 µM.
Neuropeptide S receptor (Homo sapiens), sequence (Q6W5P4 whole entry, looked up): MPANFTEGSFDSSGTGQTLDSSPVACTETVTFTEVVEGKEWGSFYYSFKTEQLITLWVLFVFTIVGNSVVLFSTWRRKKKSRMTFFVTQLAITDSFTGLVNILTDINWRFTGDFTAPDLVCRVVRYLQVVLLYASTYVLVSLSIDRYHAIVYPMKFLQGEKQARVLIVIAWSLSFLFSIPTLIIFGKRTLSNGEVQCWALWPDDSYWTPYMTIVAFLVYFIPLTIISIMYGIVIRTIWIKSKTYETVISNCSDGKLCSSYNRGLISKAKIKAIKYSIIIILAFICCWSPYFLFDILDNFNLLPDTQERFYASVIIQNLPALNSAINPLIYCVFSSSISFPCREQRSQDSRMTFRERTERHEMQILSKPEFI
Text: NIH Chemical Genomics Center [NCGC] NIH Molecular Libraries Probe Production centers Network [MLPCN] MLPCN Grant: X01-DA026210-01 Assay Submitter (PI): Heilig, Markus Alexander NCGC Assay Overview: Neuropeptide S receptor (NPSR), previously known as GPR154, is a recently de-orphanized G protein coupled receptor. Its endogenous ligand is the 20 amino acids peptide Neuropeptide S (NPS). […] NPS and its receptor are found in various tissues. Specifically they are highly expressed in brain areas that have been implicated in modulation of arousal, stress and anxiety. Central administration of NPS in mice produces an unusual profile of activity by inducing wakefulness and arousal, while at the same time suppressing anxiety. Therefore, NPSR may represent a novel drug target for the treatment of sleep and anxiety disorders. To identify NPSR antagonists, we developed a cell-based cAMP assay. NPS can stimulate the production of cAMP in Chinese hamster ovary cells stably expressing NPS receptor. This change in intracellular cAMP level can be detected by a homogeneous LANCE cAMP assay based on the TR-FRET (time resolved fluorescence resonance energy transfer) between a europium-labeled cAMP tracer complex and a cAMP-specific antibody labeled with Alexa Fluor 647. The europium-labeled cAMP tracer complex is formed by the tight interaction between Biotin-cAMP (b-cAMP) and streptavidin labeled with Europium-W8044 chelate (Eu-SA). Light pulse at 320 nm excites the europium of the cAMP tracer and the energy emitted is transferred to the Alexa molecule bound to the cAMP antibody, generating a TR-FRET signal at 665 nm. Residual energy from the europium will produce a light at 620 nm. The native unlabeled cAMP from cell lysates competes with the europium-cAMP tracer for antibody binding and reversely reduces the emission signal of Alexa by interrupting FRET between the two labeled molecules. Both emission signals from the FRET donor (620 nm) and the acceptor (665 nm) can be detected by a plate reader in the TRF mode. Expression of result in fluorescence ratio (665 nm/620 nm) helps to normalize differences due to cell density and reagent dispensing. This assay was successfully optimized to a 1536-well plate format. Select compounds from the primary screen (AID 1461) were chosen for confirmation based on potency, efficacy, SAR, and activity across other assays in PubChem and at NCGC. Other compounds are analogs of active compounds from the primary sceen.
NCGC Assay Protocol Summary: A Chinese hamster ovary (CHO) cell line stably expressing the NPS receptor (CHO-NPSR) was obtained from Dr. Heilig lab at NIAAA and maintained in F-12 Kaighn's media (Invitrogen, Carlsbad, CA, 21127) supplemented with 10 % FBS, 100 units/ml penicillin, 100 ug/ml streptomycin and 250 ug/ml geneticin at 37C, 5% CO2 in a humidified atmosphere. Before the assay, aliquots of cells were frozen and stored at -135C. The assay was performed in 1536-well format. Data are reported for both the ratio of the two emission wavelengths, and also for the component 'donor' channel, Em2=620. […] IC50 values were determined from concentration-response data modeled with the standard Hill equation. NPS 1536-well assay protocol: (1) Fresh or frozen CHO-NPSR cells were suspended in F-12 Kaighn's media supplemented with 10 % FBS, 100 units/ml penicillin and 100 ug/ml streptomycin. Cells were plated at 4 ul/well (1200 cells) to white, tissue culture treated 1536-well plates, and then cultured at 37C, 5 % CO2 for 16 to 30 hours. (2) Add 23 nl/well of compound in DMSO solution. The final titration for each compound was between 0.6 nM and 46 uM. (3) Add 1 ul of stimulation reagent (1X HBSS buffer, 5 mM HEPES, 0.1% BSA, 500 uM RO-201724 (Sigma-Aldrich, B8279), 1.5% Alexa 647-labeled anti-cAMP antibody (from Perkin Elmer), 100 nM NPS) (4) Incubation at 37C, 5 % CO2 for 60 min. (5) Add 1 ul/well detection reagent. […]
Potency is the fitted concentration of half-maximal effect.

SMILES | Potency
CCOC(=O)CCCC(=O)Nc1ncnc2c1C(c1ccccc1)c1c(ccc3ccccc13)O2 (stereo not given) | 2 µM (active)
CCC(C)(C)NC(=O)Cc1ccc(C)cc1 | inactive
S=C(Nc1ccccn1)c1ccccn1 | inactive
COc1ccc(N2C3=C(CC4=C2CC(C)(C)CC4=O)C(=O)CC(C)(C)C3)cc1 | inactive
Cc1ccc(S(=O)(=O)Nc2ccccc2CNc2c(C)n(C)n(-c3ccccc3)c2=O)cc1 | inactive
O=S1(=O)Nc2c(ccc3cccnc23)-c2ccccc21 | 4.47 µM (active)
S=C(Nc1ccccc1)Nc1nccs1 | inactive
O=C(NCc1ccccc1)Nc1ncnc2c1C(c1ccccc1)c1c(ccc3ccccc13)O2 (stereo not given) | 2.24 µM (active)
CCOC(=O)c1cnc(-n2nc(C)cc2C)nc1NC1CCCC1 | inactive
O=[N+]([O-])c1ccc(-c2nc(C(Cl)Cl)c3ccccc3n2)cc1 | inactive
CC1=C/C(=N\NC(=S)Nc2cccnc2)CC(C)(C)C1 | inactive
Cc1ccc2nc3ccc(N4CCCCCCC4)nn3c(=O)c2c1 | inactive
O=C(Nc1cc(=O)[nH]c2nc(-c3ccc(Cl)cc3)nn12)c1ccccc1 | 3.98 µM (active)
CCO[C@@H]1OC(C(=O)NCc2nc3ccccc3[nH]2)=C[C@H](c2ccc(C(F)(F)F)cc2)[C@H]1CCCO | inactive
CCn1cc(C(=O)NCC2CCCO2)c(=O)c2cc(S(=O)(=O)N3CCCCCC3)ccc21 (stereo not given) | inactive
N#CC1=C(NC=NCc2ccccc2)Oc2ccc3ccccc3c2C1c1ccccc1 (stereo not given) | 1.58 µM (active)
N=C1c2ccccc2CN1c1ccc(N2CCOCC2)c(S(=O)(=O)Nc2ccc(Cl)cc2)c1 | 4.47 µM (active)
O=C(O)c1cccc(Nc2ncnc3ccccc23)c1 | inactive
N=c1c2c(ncn1-c1ccccc1)Oc1ccc3ccccc3c1C2c1ccc2c(c1)OCO2 (stereo not given) | 2.51 µM (active)
NC(=O)OCC(COC(N)=O)c1ccccc1 | inactive

SMILES | Potency
N=c1c2c(ccn1Cc1ccccc1)Oc1ccc3ccccc3c1C2c1ccccc1 (stereo not given) | 2 µM (active)
c1cncc(-c2nc(-c3ccco3)cs2)c1 | inactive
Cc1ccc(S(=O)(=O)Nc2cccc3ncccc23)s1 | inactive
C/C(=N\NC(=S)NC1CCCCC1)c1c(F)cccc1F | inactive
CS(=O)(=O)c1nc(-c2ccccc2)cc(C(F)(F)F)n1 | 7.94 µM (active)
COc1cccc(C2c3c(ncn(-c4ccccc4)c3=N)Oc3ccc4ccccc4c32)c1OC (stereo not given) | 4.47 µM (active)
CN(CC(=O)NCc1ccc(F)cc1)S(=O)(=O)c1cccc2nsnc12 | inactive
CCC(=O)O[C@]1(C(=O)CCl)[C@@H](C)C[C@H]2[C@@H]3CCC4=CC(=O)C=C[C@]4(C)[C@@]3(F)[C@@H](O)C[C@@]21C | 11.2 µM (active)
C=CCNC(=O)/C(C#N)=C/c1cn(-c2ccccc2)nc1-c1ccc(OC)c([N+](=O)[O-])c1 | inactive
O=C(COC(=O)c1ccccc1C(=O)c1ccc(Cl)c([N+](=O)[O-])c1)NC1CCCCCC1 | 4.47 µM (active) and 8.91 µM (active)
NC(=O)c1ccsc1NC(=O)c1ccc(S(=O)(=O)N2CCCC2)cc1 | inactive
COCCCn1cnc2c(c1=O)c1nc3ccccc3nc1n2CCc1ccccc1 | inactive
Cc1nnc(NC(=O)c2cccc(S(=O)(=O)N3CCc4ccccc43)c2)s1 | inactive
CN(C)C(=S)N=Nc1[nH]c2ccccc2c1O | 10 µM (active)
CCOC(=O)C1CCCN(c2ncnc3c2oc2ccccc23)C1 (stereo not given) | 50.1 µM (active) and 12.6 µM (active)
CCN(CC)S(=O)(=O)c1ccc2c(c1)nc(SC(C)C(N)=O)n2-c1ccc(OC)cc1 (stereo not given) | inactive
N=c1c2c(ncn1-c1ccccc1)Oc1ccc3ccccc3c1C2c1ccc2c(c1)CCO2 (stereo not given) | 1.12 µM (active)
O=C(NCCCN1CCOCC1)c1cc2c(=O)[nH]c3ccccc3c2s1 | inactive
N[C@@H](Cc1cc(I)c(Oc2ccc(O)c(I)c2)c(I)c1)C(=O)O | inactive
N=c1c2c(ccn1-c1ccccc1)Oc1ccc3ccccc3c1C2c1ccccc1 (stereo not given) | 2.51 µM (active)
